Experimental findings from the supplement of paper PMC12067926 are described below.

A number with no mark means an inactive call.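 How the source made its calls: active = growth AUC significantly below the DMSO wells by Dunnett test; inactive = the rest.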

In one experiment the test system is Community 7. Kind of experiment: relative growth (AUC of 72 h growth curve relative to DMSO control, dAUC) (ratio); higher = more growth (less inhibition), active = hit call of the paper. The settings on record: 20 µM. In outline: (§1)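 Bacterial isolates from Icelandic stream sediments and Silwood Park soil, plus whole sediment communities, were grown to carrying capacity in Luria–Bertani medium, then diluted 1:100 into 96-well plates with each chemical at 20 µM (1% DMSO). A600 was read hourly for 72 h on a plate reader, with brief shaking before each read. Relative growth (dAUC) is the spline-integrated area under the growth curve, averaged over three biological replicates and divided by the mean of the DMSO controls.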
In the case of `Nc1c([N+](=O)[O-])ccc(Oc2ccccc2)c1Cl`, the relative growth was 0.955.

In the case of `COCC(=O)N(c1c(C)cccc1C)[C@H](C)C(=O)OC`, the relative growth was 0.993.

As to `O=C(Nc1ccc(F)cc1F)c1cccnc1Oc1cccc(C(F)(F)F)c1`, the relative growth is 1.04.

In the case of `N#Cc1sc2c(=O)c3ccccc3c(=O)c=2sc1C#N`, the relative growth was 1.06.

With `CC(C)OC(=O)Nc1cccc(Cl)c1`, the relative growth is 1.07.

As for `N#C/N=C1\SCCN1Cc1ccc(Cl)nc1`, the relative growth was 0.846.

With `CC(Oc1ccc(Oc2ncc(C(F)(F)F)cc2Cl)cc1)C(=O)O` (configuration not stated), the relative growth was 0.985.

With `Oc1ccccc1-c1ccccc1`, the relative growth is 1.12.

Take `C#CCOc1ccc(CCNC(=O)C(OCC#C)c2ccc(Cl)cc2)cc1OC` (configuration not stated): the relative growth was 1.

In the case of `O=[N+]([O-])c1cc(C(F)(F)F)c(Cl)c([N+](=O)[O-])c1Nc1ncc(C(F)(F)F)cc1Cl`, the relative growth was 0.794.

Regarding `CC(C)CC(C)c1sccc1NC(=O)c1cn(C)nc1C(F)(F)F` (configuration not stated), the relative growth is 1.06.

Turning to `O=C1C=C(N(Cc2ccc(Cl)nc2)CC(F)F)CO1`, the relative growth is 0.945.

In the case of `O=C(Nc1ccccc1-c1ccc(Cl)cc1)c1cccnc1Cl`, the relative growth was 1.

In the case of `CC(C)N1C(=O)c2ccccc2NS1(=O)=O`, the relative growth is 1.02.

Take `CCC(=O)Nc1ccc(Cl)c(Cl)c1`: the relative growth is 0.951.

As for `ClC1C(Cl)C(Cl)C(Cl)C(Cl)C1Cl` (configuration not stated), the relative growth was 1.03.

Consider `CN/C(=N\[N+](=O)[O-])NCc1cnc(Cl)s1`, for which the relative growth was 1.06.

As to `CCc1cnc(C2=NC(C)(C(C)C)C(=O)N2)c(C(=O)O)c1` (configuration not stated), the relative growth was 1.05.

In the case of `N#Cc1c(Cl)c(Cl)c(Cl)c(C#N)c1Cl`, the relative growth is 0.891.

Turning to `O=C(NCCc1ncc(C(F)(F)F)cc1Cl)c1ccccc1C(F)(F)F`, the relative growth was 0.935.

As for `CCc1cc(C)cc(CC)c1-c1c(OC(=O)C(C)(C)C)n2n(c1=O)CCOCC2`, the relative growth is 1.05.

Regarding `CC1(C)CON(Cc2ccccc2Cl)C1=O`, the relative growth was 1.08.

Turning to `CCOCn1c(-c2ccc(Cl)cc2)c(C#N)c(Br)c1C(F)(F)F`, the relative growth is 1.06.

Turning to `COc1cc(C)c(C(=O)c2c(OC)ccc(Br)c2C)c(OC)c1OC`, the relative growth is 0.987.

In the case of `CCOc1ccc(C(C)(C)COCc2cccc(Oc3ccccc3)c2)cc1`, the relative growth is 1.04.

In the case of `CCCCCCCCCCCCNC(=N)N`, the relative growth was 0.993.

`CN/C(=N/CC1CCOC1)N[N+](=O)[O-]` (configuration not stated): the relative growth is 1.01.

For `CC1COC(Cn2cncn2)(c2ccc(Oc3ccc(Cl)cc3)cc2Cl)O1` (configuration not stated), the relative growth is 1.02.

On to `CNC(=O)ON=C(C)SC`, for which the relative growth is 0.999.

As to `CC(C)(C)c1ccc(CSc2cnn(C(C)(C)C)c(=O)c2Cl)cc1`, the relative growth is 1.12.

Regarding `Cc1nnc(-c2ccccc2)c(=O)n1N`, the relative growth is 1.12.

Turning to `CCC(C)(C)C(=O)OC1=C(c2ccc(Cl)cc2Cl)C(=O)OC12CCCCC2`, the relative growth is 1.13.

As to `O=C(O)COc1ccc(Cl)cc1Cl`, the relative growth was 1.08.

For the molecule `CC(C)N(C)S(=O)(=O)NC(=O)c1cc(-n2c(=O)cc(C(F)(F)F)n(C)c2=O)c(F)cc1Cl`, the relative growth was 1.06.

As for `COc1ncc(F)c2nc(S(=O)(=O)Nc3c(F)cccc3F)nn12`, the relative growth was 0.948.

As for `CCCCC(C#N)(Cn1cncn1)c1ccc(Cl)cc1` (configuration not stated), the relative growth is 0.991.

For the next experiment, the system named is Community 8. The experiment is described as above. Conditions: 20 µM. Put shortly:
as §1
Regarding `Nc1c([N+](=O)[O-])ccc(Oc2ccccc2)c1Cl`, the relative growth is 1.03.

`COCC(=O)N(c1c(C)cccc1C)[C@H](C)C(=O)OC`: the relative growth was 1.06.

In the case of `O=C(Nc1ccc(F)cc1F)c1cccnc1Oc1cccc(C(F)(F)F)c1`, the relative growth was 0.97.

In the case of `N#Cc1sc2c(=O)c3ccccc3c(=O)c=2sc1C#N`, the relative growth was 1.06.

In the case of `CC(C)OC(=O)Nc1cccc(Cl)c1`, the relative growth is 1.01.

Turning to `N#C/N=C1\SCCN1Cc1ccc(Cl)nc1`, the relative growth is 1.07.

On to `CC(Oc1ccc(Oc2ncc(C(F)(F)F)cc2Cl)cc1)C(=O)O` (configuration not stated), for which the relative growth is 1.04.

Regarding `Oc1ccccc1-c1ccccc1`, the relative growth is 0.988.

On to `C#CCOc1ccc(CCNC(=O)C(OCC#C)c2ccc(Cl)cc2)cc1OC` (configuration not stated), for which the relative growth was 1.05.

On to `O=[N+]([O-])c1cc(C(F)(F)F)c(Cl)c([N+](=O)[O-])c1Nc1ncc(C(F)(F)F)cc1Cl`, for which the relative growth is 0.921.

Regarding `CC(C)CC(C)c1sccc1NC(=O)c1cn(C)nc1C(F)(F)F` (configuration not stated), the relative growth was 1.01.

Take `O=C1C=C(N(Cc2ccc(Cl)nc2)CC(F)F)CO1`: the relative growth was 0.997.

As for `O=C(Nc1ccccc1-c1ccc(Cl)cc1)c1cccnc1Cl`, the relative growth was 1.03.

`CC(C)N1C(=O)c2ccccc2NS1(=O)=O`: the relative growth is 0.996.

In the case of `CCC(=O)Nc1ccc(Cl)c(Cl)c1`, the relative growth is 1.06.

For the molecule `ClC1C(Cl)C(Cl)C(Cl)C(Cl)C1Cl` (configuration not stated), the relative growth was 0.993.

Regarding `CN/C(=N\[N+](=O)[O-])NCc1cnc(Cl)s1`, the relative growth is 1.

Take `CCc1cnc(C2=NC(C)(C(C)C)C(=O)N2)c(C(=O)O)c1` (configuration not stated): the relative growth is 1.03.

`N#Cc1c(Cl)c(Cl)c(Cl)c(C#N)c1Cl`: the relative growth was 1.02.

As for `O=C(NCCc1ncc(C(F)(F)F)cc1Cl)c1ccccc1C(F)(F)F`, the relative growth was 0.961.

Consider `CCc1cc(C)cc(CC)c1-c1c(OC(=O)C(C)(C)C)n2n(c1=O)CCOCC2`, for which the relative growth was 0.968.

For the molecule `CC1(C)CON(Cc2ccccc2Cl)C1=O`, the relative growth is 1.04.

Regarding `CCOCn1c(-c2ccc(Cl)cc2)c(C#N)c(Br)c1C(F)(F)F`, the relative growth is 1.05.

With `COc1cc(C)c(C(=O)c2c(OC)ccc(Br)c2C)c(OC)c1OC`, the relative growth was 1.08.

Consider `CCOc1ccc(C(C)(C)COCc2cccc(Oc3ccccc3)c2)cc1`, for which the relative growth was 1.06.

For `CCCCCCCCCCCCNC(=N)N`, the relative growth was 0.788.

On to `CN/C(=N/CC1CCOC1)N[N+](=O)[O-]` (configuration not stated), for which the relative growth was 1.03.

Take `CC1COC(Cn2cncn2)(c2ccc(Oc3ccc(Cl)cc3)cc2Cl)O1` (configuration not stated): the relative growth was 1.01.

`CNC(=O)ON=C(C)SC`: the relative growth was 0.942.

Take `CC(C)(C)c1ccc(CSc2cnn(C(C)(C)C)c(=O)c2Cl)cc1`: the relative growth is 1.03.

Consider `Cc1nnc(-c2ccccc2)c(=O)n1N`, for which the relative growth was 0.974.

Regarding `CCC(C)(C)C(=O)OC1=C(c2ccc(Cl)cc2Cl)C(=O)OC12CCCCC2`, the relative growth is 0.972.

`O=C(O)COc1ccc(Cl)cc1Cl`: the relative growth is 0.972.

With `CC(C)N(C)S(=O)(=O)NC(=O)c1cc(-n2c(=O)cc(C(F)(F)F)n(C)c2=O)c(F)cc1Cl`, the relative growth is 1.08.

Turning to `COc1ncc(F)c2nc(S(=O)(=O)Nc3c(F)cccc3F)nn12`, the relative growth is 1.04.

For `CCCCC(C#N)(Cn1cncn1)c1ccc(Cl)cc1` (configuration not stated), the relative growth was 0.904.
